Assay [1] has as its target Cytochrome P450 2C9 (Homo sapiens) (UniProt P11712). Briefly: qHTS Assay for Inhibitors and Substrates of Cytochrome P450 2C9 (AID 883). For activity change, negative = inhibition: % is set by controls: 0 for no effect and ±100 for the full control effect. Note: nearly all actives have a fitted effect of over 60% in size. Note: potency is the fitted concentration of half-maximal effect. In a few lines:
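Inhibition of CYP2C9 is scored as loss of luminescence, with 57uM sulphaphenazole defining 100% inhibition. Substrate Luciferin-H is used at 100uM, equal to its KM; enzyme at 10nM in 25mM KPO4, 60 min at 37C with NADPH regeneration.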
For orientation: qHTS replaces the single test concentration by a dilution series.

Assay [2] addresses Cytochrome P450 2C19 (Homo sapiens) (UniProt P33261). Put plainly: qHTS Assay for Inhibitors and Substrates of Cytochrome P450 2C19 (AID 899). For activity, negative = inhibition: % is set by controls: 0 for no effect and ±100 for the full control effect. Note: nearly all actives have a fitted effect of over 60% in size. Note: potency is the fitted concentration of half-maximal effect. In a few lines: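 5nM enzyme + 10uM Luciferin-H EGE (=KM), 50mM KPO4; cpd pin-transferred, 10 min 37C; NADPH regen, 60 min 37C; stopped w/ luciferin detection reagent, 20 min; luminescence. Normalized to 57uM ketoconazole (AC100).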
The target in assay [3] is Cytochrome P450 3A4 (Homo sapiens) (UniProt P08684). Put plainly: qHTS Assay for Inhibitors and Substrates of Cytochrome P450 3A4 (AID 884). For activity change, negative = inhibition: series mostly up to about 57 µM; % is set by controls: 0 for no effect and ±100 for the full control effect. Note: nearly all actives have a fitted effect of over 50% in size. Note: potency is the fitted concentration of half-maximal effect. In a few lines: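 20 nM human CYP3A4 with 25 uM Luciferin-PPXE (at KM) in 200 mM KPO4, preincubated 10 min with compound; NADPH regeneration started a 60 min RT reaction. Luciferin detected by luminescence, normalized to 57 uM ketoconazole as full inhibition.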
Sequence of Cytochrome P450 3A4 (Homo sapiens) (P08684 whole entry, looked up): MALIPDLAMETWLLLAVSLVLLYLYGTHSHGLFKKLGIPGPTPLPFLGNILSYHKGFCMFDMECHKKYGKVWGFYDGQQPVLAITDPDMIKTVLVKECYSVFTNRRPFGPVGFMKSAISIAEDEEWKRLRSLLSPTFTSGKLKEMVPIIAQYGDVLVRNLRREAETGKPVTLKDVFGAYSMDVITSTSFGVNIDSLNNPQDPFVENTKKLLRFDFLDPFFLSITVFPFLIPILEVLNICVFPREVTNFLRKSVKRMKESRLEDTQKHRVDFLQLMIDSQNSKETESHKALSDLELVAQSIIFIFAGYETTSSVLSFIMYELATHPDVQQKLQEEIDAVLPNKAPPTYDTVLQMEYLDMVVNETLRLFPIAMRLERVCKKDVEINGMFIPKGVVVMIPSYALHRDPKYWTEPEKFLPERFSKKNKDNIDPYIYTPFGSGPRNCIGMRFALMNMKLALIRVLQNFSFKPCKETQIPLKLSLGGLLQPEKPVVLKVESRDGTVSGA

Assay [4] concerns the target Cytochrome P450 2D6 (Homo sapiens) (UniProt P10635). Put plainly: qHTS Assay for Inhibitors and Substrates of Cytochrome P450 2D6 (AID 891).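 For activity change, negative = inhibition: luciferin methyl ether substrate demethylated by CYP2D6 with NADPH regeneration; % is set by controls: 0 for no effect and ±100 for the full control effect.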 Note: nearly all actives have a fitted effect of over 60% in size. Note: potency is the fitted concentration of half-maximal effect. In a few lines: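 Human CYP2D6 (5 nM) with 30 uM Luciferin-ME EGE (at Km) in 100 mM KPO4, compound preincubated 10 min, then NADPH regeneration system for 60 min at room temperature. Luciferin read by luminescence; normalized to 1.43 uM quinidine.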

For assay [5], the target named is Cytochrome P450 3A4 (Homo sapiens) (UniProt P08684). Put plainly: qHTS Assay for Activators of Cytochrome P450 3A4 (AID 885). Note: nearly all actives have a fitted effect of over 65% in size. The gist of the method:
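Steps: enzyme/substrate mix dispensed; compound added, 10 min RT; NADPH regeneration solution added, 60 min RT; luciferin detection buffer stops reaction; 20 min later luminescence measured.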

Each structure is given as a SMILES string. Values without a mark were called inactive. Results filed as inconclusive are left out. Calls of active or inactive are those of the source. Calls come from the whole dose curve; as a rule, active = well fitted curve in the direction sought with a large enough effect; inconclusive = small, poorly fitted or top-dose-only effect, or another doubt; inactive = no such curve, though single readings can be large; an effect the other way counts as inactive or inconclusive.

Sequence of Cytochrome P450 2C9 (Homo sapiens) (P11712 whole entry, looked up): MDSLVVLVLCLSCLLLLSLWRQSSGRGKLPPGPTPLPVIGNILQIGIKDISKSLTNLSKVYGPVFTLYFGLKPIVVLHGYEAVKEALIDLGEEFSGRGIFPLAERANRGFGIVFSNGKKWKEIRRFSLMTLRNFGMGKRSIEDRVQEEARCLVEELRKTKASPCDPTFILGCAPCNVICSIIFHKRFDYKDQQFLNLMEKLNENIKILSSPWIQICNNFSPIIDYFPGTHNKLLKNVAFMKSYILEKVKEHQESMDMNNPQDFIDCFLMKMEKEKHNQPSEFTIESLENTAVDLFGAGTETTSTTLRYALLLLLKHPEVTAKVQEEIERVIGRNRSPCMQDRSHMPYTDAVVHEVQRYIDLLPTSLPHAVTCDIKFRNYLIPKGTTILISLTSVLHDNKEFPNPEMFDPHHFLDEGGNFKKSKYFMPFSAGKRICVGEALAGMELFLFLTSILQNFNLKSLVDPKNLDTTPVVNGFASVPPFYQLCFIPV
Sequence of Cytochrome P450 2C19 (Homo sapiens) (P33261 whole entry, looked up): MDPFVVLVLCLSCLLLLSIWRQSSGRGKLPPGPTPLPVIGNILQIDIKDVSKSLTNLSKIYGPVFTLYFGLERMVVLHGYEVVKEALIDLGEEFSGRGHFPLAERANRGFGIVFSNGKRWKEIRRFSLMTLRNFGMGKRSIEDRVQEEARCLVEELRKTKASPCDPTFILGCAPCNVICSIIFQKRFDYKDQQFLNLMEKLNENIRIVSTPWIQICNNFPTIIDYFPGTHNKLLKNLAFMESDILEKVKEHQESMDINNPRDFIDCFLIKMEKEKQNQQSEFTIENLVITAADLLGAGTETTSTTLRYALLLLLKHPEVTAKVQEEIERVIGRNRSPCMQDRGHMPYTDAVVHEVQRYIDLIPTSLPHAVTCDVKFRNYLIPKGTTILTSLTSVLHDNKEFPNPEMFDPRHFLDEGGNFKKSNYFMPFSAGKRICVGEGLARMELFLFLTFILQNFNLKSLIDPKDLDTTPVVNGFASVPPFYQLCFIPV
Sequence of Cytochrome P450 2D6 (Homo sapiens) (P10635 whole entry, looked up): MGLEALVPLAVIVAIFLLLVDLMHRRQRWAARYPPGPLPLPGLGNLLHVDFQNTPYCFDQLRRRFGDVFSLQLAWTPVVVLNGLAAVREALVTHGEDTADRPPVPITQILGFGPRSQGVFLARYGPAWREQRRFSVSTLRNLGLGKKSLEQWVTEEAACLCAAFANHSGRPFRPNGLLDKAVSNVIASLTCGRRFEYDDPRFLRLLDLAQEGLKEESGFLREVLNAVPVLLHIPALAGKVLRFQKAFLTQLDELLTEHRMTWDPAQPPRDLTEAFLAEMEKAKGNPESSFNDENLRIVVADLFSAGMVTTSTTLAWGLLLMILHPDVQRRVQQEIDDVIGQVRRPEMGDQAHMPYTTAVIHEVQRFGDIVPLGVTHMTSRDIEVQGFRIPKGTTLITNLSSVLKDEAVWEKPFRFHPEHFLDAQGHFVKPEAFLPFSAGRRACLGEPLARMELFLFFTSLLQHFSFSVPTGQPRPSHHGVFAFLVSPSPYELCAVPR

`O=C1C=CC(=O)c2c1ccc1c2ccc2ccccc21`: the values for the Potency in assay [1] and in assay [2] were 1.26 µM (active) and 1.58 µM (active), respectively.
In the case of `CN1CCc2nc(CO)c(CO)cc2C1`, the activity change, negative = inhibition is 21.8% [at 11.4 µM] in assay [1], -11.6% [at 11.4 µM] in assay [3] and -13.1% [at 11.4 µM] in assay [4]. The activity, negative = inhibition in assay [2] is 81.3% [at 11.4 µM].
Take `O=C(OC1Cc2c(O)cc(O)cc2OC1c1cc(O)c(O)c(O)c1)c1cc(O)c(O)c(O)c1` (stereo not drawn): in assay [3], the Potency is 20 µM (active). For the same molecule, the Potency entry in assay [5] was “inactive”.
`CCC1CN2CCC1CC2C(Oc1cc2ccccc2c2ccccc12)c1ccnc2ccc(O)cc12` (stereo not drawn): the results for the activity change, negative = inhibition in assay [1], in assay [3] and in assay [4] were 22% [at 11.4 µM], -10.8% [at 11.4 µM] and -1.58% [at 11.4 µM], respectively. For the same molecule, the activity, negative = inhibition in assay [2] is 16.1% [at 11.4 µM].
For `O=C1NO[C@@H]2CN[C@@H](C(=O)O)[C@H]12`, the Potency entry in assay [3] was “inactive”.
On to `COC(=O)C1C(c2ccccc2)C2C(=O)c3c(OC)cc(OC)cc3O[C@@]12c1ccc(OC)cc1` (stereo partly drawn), for which the activity change, negative = inhibition was -4.65% [at 11.4 µM] in assay [1] and -16.4% [at 11.4 µM] in assay [4]. Further, in assay [3], the Potency is 3.98 µM (active). The activity change, positive = activation in assay [5] was -68.8% [at 11.4 µM].
On to `COc1c(-c2ccccc2)oc2c(ccc3occc32)c1=O`, for which the Potency is 1 µM (active) in assay [1], 3.16 µM (active) in assay [3], 10 µM (active) in assay [4] and 3.98 µM (active) in assay [2]. Besides, the Potency entry in assay [5] was “inactive”.
In the case of `C[C@@]12CC[C@H]3[C@@H](CCC4=CC(=O)CC[C@]43C)[C@H]1CC[C@H]2C(=O)CO`, in assay [3], the Potency result was “inactive”.
On to `COC(=O)[C@@H]1C[C@@]2(O)[C@@H](O)[C@@H](O)[C@@H](O)C[C@H]2N1Cc1cccnc1`, for which, in assay [3], the Potency result is “inactive”.
In the case of `CC(C)C[C@H](NC(=O)N1CCCCCC1)C(=O)N[C@H](Cc1cn(C)c2ccccc12)C(=O)N[C@H](Cc1ccccn1)C(=O)O`, the Potency in assay [1] is 6.31 µM (active).
For the molecule `CC(C)CC(N)C1(c2ccc(Cl)cc2)CCC1` (stereo not drawn), the Potency in assay [3] is 1.58 µM (active). Further, in assay [5], the Potency result was “inactive”.
Turning to `COCOc1ccc(Br)cc1C(=O)/C=C\c1ccc2c(c1)OCO2`, the Potency in assay [1] was 2 µM (active); in assay [3] it was 3.16 µM (active); in assay [4], 3.16 µM (active); in assay [2], 0.0631 µM (active). In addition, in assay [5], the activity change, positive = activation is -91.5% [at 11.4 µM].
Consider `CC(=O)c1c(O)c(C)c(O)c2c1OC1=CC(=O)[C@H](C(C)=O)C(=O)[C@]12C`, for which the Potency in assay [1] was 0.0126 µM (active).
